According to publication PMC4336329 (PLoS ONE, 2015):
The campaign covered roughly 310,000 compounds. About 2,200 (0.71%) showed an effect of 50% or more. The effect is printed as a negative number. The entries come from a sample that favours strong results as a whole.

Biological target: human ether-à-go-go-related gene (hERG) potassium channel (human, UniProt Q12809)
Experiment: primary screen, population patch clamp on CHO cells stably expressing hERG; higher = less effect of the substance

Sequence of human ether-à-go-go-related gene (hERG) potassium channel (Q12809 whole entry, looked up): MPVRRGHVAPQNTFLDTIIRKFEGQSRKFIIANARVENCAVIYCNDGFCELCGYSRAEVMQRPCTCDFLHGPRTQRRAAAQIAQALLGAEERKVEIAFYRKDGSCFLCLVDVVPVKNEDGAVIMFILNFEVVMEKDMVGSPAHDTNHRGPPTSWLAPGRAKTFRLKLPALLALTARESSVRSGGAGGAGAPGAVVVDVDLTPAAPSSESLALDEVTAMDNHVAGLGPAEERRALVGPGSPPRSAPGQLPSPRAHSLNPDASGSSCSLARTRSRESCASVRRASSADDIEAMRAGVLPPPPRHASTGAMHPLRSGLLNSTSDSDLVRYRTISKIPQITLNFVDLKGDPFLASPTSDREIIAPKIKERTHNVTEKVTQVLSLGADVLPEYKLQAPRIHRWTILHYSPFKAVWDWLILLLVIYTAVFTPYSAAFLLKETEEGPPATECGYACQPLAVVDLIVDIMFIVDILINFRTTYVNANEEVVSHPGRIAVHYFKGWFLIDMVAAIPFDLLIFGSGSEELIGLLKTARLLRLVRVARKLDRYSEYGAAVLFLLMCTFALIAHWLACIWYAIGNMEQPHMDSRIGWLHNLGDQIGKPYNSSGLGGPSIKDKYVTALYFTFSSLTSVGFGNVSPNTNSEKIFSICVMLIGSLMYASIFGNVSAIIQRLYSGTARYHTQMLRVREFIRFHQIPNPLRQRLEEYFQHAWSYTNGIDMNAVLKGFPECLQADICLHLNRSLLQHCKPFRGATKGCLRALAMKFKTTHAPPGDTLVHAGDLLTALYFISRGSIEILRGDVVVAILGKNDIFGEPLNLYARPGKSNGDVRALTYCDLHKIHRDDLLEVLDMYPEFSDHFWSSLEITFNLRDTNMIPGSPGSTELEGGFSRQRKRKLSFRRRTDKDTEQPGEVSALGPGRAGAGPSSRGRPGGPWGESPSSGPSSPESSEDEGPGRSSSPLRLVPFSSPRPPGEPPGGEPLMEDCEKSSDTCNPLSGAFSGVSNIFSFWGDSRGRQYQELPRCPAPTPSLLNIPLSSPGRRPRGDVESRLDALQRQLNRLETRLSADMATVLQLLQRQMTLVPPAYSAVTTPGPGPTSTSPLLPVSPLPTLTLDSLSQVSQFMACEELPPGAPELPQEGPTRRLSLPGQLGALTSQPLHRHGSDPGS

SMILES	hERG current change (%, negative = inhibition) at 1uM [%]
CCCCCn1c(CN2CCN(C)CC2)nc2c1c(=O)n(C)c(=O)n2C	-5.24
COc1cccc(N2CCN(C(=O)CC(NC(=O)c3ccccc3)c3ccccc3)CC2)c1 (stereo not drawn)	-27
COc1ccccc1-c1csc(NC(=O)c2ccc(N3C(=O)CCC3=O)cc2)n1	5.85
O=C(O)Cn1nc2c3c(cccc3c1=O)-c1ccccc1-2	8.49
CCOc1ccc(CN2CCN(C3CCSCC3)CC2CCO)cc1 (stereo not drawn)	-76.2
O=C(Nc1cccc(F)c1)N1CCN(C/C=C/c2ccccc2)CC1	-19.1
COc1ccccc1CNC(=O)C1CCN(Cc2nc(-c3cccc(Cl)c3)oc2C)CC1	-68.3
c1ccc(-c2noc(-c3cccs3)n2)nc1	7.74
O=C(NCc1cccnc1)c1ccc(Cl)cc1[N+](=O)[O-]	7.05
Cc1ccccc1C(=O)Nc1c(C(=O)N(CCN(C)C)Cc2ccco2)oc2ccccc12	-81.1
CC[C@H]1CN(C)CCc2c([nH]c3ccccc23)C(=O)C[C@@H]1/C(=C\OC)C(=O)OC	-53.3
O=C(Oc1c(-c2ccco2)oc2ccccc2c1=O)c1cccnc1	16.2
CCc1cccc(CC)c1NC(=O)CN1C2CCCC1CC(NC(=O)Nc1cccc(OC)c1)C2 (stereo not drawn)	9.12
O=C(NCCc1ccccc1)C1CC(=O)N(c2ccc3c(c2)OCCO3)C1 (stereo not drawn)	7.34
C=CCc1ccccc1OCC(O)CN1CCN(c2ccccc2F)CC1.Cl (stereo not drawn)	-0.42
COc1ccc(CNC(=O)c2ccccc2C(=O)O)cc1	0.458
O=S(=O)(c1ccc(Br)s1)N1CCN(c2ccnc3cc(Cl)ccc23)CC1	6.07
O=C(N/N=C/c1ccccc1)C1CCCN1C(=O)c1cc([N+](=O)[O-])cc([N+](=O)[O-])c1 (stereo not drawn)	12.4
COC(=O)c1ccc(C(=O)NC2CCCc3c2cnn3-c2ccc(C)c(C)c2)cc1 (stereo not drawn)	12.4
CCN(CC(=O)NCc1ccc(F)cc1)S(=O)(=O)c1ccc(C)cc1	-13.7
Cc1nc(NCCC(C)C)c2nnn(Cc3ccccc3)c2n1	11.3
CC1CN(CC(O)COc2ccc(C#N)cc2)CCN1CC(O)COc1ccc(C#N)cc1 (stereo not drawn)	-86.2
N=c1c2c(-c3ccccc3)c(-c3ccccc3)n(Cc3ccccc3)c2ncn1CCO	0.416
Cc1c(CN(C)C(=O)/C=C/c2ccc([N+](=O)[O-])cc2)cnn1C	-65.5
Cc1ccc2nc3c(c(N)c2c1)CCN3c1ccccc1.O=C(O)C(=O)O	-2.46
COc1ccc(C)cc1S(=O)(=O)N(CC(=O)N1CCCC1)c1ccc(C)cc1	-25.1

SMILES	hERG current change (%, negative = inhibition) at 1uM [%]
CCOC(=O)C(CC)Sc1ccc2nnc(CCNS(=O)(=O)c3ccccc3)n2n1 (stereo not drawn)	3.33
CC(=O)c1cccc(OCC(O)CN2CC=C(c3ccccc3)CC2)c1.O=C(O)C(=O)O (stereo not drawn)	-50
Cc1ccccc1CN(C)CC(=O)Nc1ccccc1-c1ccccc1	-9.53
COc1cc(OC)cc(C(=O)Nc2cccc3cccnc23)c1	19.3
CC1(C)O[C@@H]2C[C@H]3[C@@H]4C[C@H](F)C5=CC(=O)CC[C@]5(C)[C@H]4[C@@H](O)C[C@]3(C)[C@]2(C(=O)CO)O1	18.1
CC(C)CCN1CCN(Cc2nc3ccccc3s2)CC1CCO (stereo not drawn)	-8.09
CN(Cc1ccccc1)C(=O)CCc1ccccc1	13.8
CC1=NN(c2ccc(C(=O)O)cc2)C(=O)/C1=C/c1ccc(-c2ccccc2F)o1	15.2
c1cnc2ccc(C(c3nnnn3C3CCCCC3)N3CCCCC3)cc2c1 (stereo not drawn)	1.89
O=C(N/N=C/c1ccc2c(c1)OCO2)c1ccc(COCC(F)(F)C(F)F)cc1	9.11
CC(C)CN(C(=O)CSc1nnc2ccccn12)C1CCS(=O)(=O)C1 (stereo not drawn)	8.69
COc1ccc(CCN(C)C/C=C/c2ccccc2[N+](=O)[O-])cc1OC	-54.3
Cc1ccc(S(=O)(=O)c2c(C)nn(-c3ccccc3)c2OC(=O)c2ccco2)cc1	5.81
c1ccc2c(c1)CCN(c1nc(CN3CCOCC3)nc3sc4c(c13)CCCC4)C2	14.5
COc1ccc(C(=O)CCC(=O)N2CCN(c3ccc([N+](=O)[O-])cc3)CC2)cc1	-28.4
CCCCCOc1ccc(CSC2=NCCN2)cc1[N+](=O)[O-]	-60
Cn1cccc1Cc1nnc(SCC(=O)N2CCCC2)n1CCc1ccccc1	10.7
COCCCNC(=O)CS(=O)(=O)Cc1nc(-c2cccc(OC)c2)oc1C	11.3
O=C(c1ccco1)N1CCN(c2cccc(Cl)c2)CC1	9.98
CCn1ncc(CN2CCC(Oc3cc(C(=O)NC4CC4)ccc3OC)CC2)c1C	1.05
O=C(O)c1cn(Cc2ccccc2)c2ccccc2c1=O	-43.6
Cc1cccn2c(=O)c3cc(C(N)=S)c(=N)n(CCCOC(C)C)c3nc12	-77.8
O=C(COC(=O)c1ccc2ncsc2c1)Nc1cc([N+](=O)[O-])ccc1Cl	7.27
Fc1ccc(OCCOCCN2CCNCC2)cc1.O=C(O)C(=O)O	10.4
Cc1ccc(Cn2c(=N)c(C(=O)NC3CCCCC3)cc3c(=O)n4ccccc4nc32)cc1	-5.62
O=C(c1cn(-c2ccccc2)nc1-c1cccs1)N1CCOCC1	4.92

SMILES	hERG current change (%, negative = inhibition) at 1uM [%]
Cc1sc2ncnc(N3CCC(C(=O)N(C)CC(=O)Nc4ccccc4Br)CC3)c2c1C	-8.93
CN(Cc1ccccc1)C(=O)CN1C(=O)NC(C)(c2ccc(Cl)cc2)C1=O (stereo not drawn)	12.8
O=C(c1ccc([N+](=O)[O-])cc1)N1CCN(c2ncc(Br)cn2)CC1	-11.3
Nc1c(Cl)cc(C(=O)c2c3ccc([N+](=O)[O-])cc3[n+]([O-])n2CCC[NH3+])cc1Cl.O=C([O-])C(F)(F)F	1.56
Cc1ccc(-n2nc3c(c2NC(=O)C2CC2)CS(=O)(=O)C3)cc1	-0.97
O=C(Cc1ccccc1)N1CCN(S(=O)(=O)c2ccc([N+](=O)[O-])cc2)CC1	-24.6
O=C(O)c1cccc(N=NN2CCCCCC2)c1	8.11
Cc1ccc(S(=O)(=O)Nc2nc(C)c(C(=O)N/N=C/c3ccccc3)s2)cc1	11
COc1ccc(N2CCN(CCCNC(=O)c3ccc(CS(=O)(=O)c4ccc(Cl)cc4)o3)CC2)cc1	-71.2
O=C(NCCS(=O)(=O)N1CCN(c2ccccc2F)CC1)C1CC(=O)N(c2ccccc2)C1 (stereo not drawn)	11.6
O=C(Cn1ccc(NC(=O)OCc2ccccc2)nc1=O)NCCCN1CCCC1=O	7.66
C[C@@H]1CC[C@@]2(O[C@@H](CCO)C[C@@H](O)[C@@H]2O)O1	20.7
COc1ccc(OCC(=O)N/N=C(\C)CC(=O)Nc2ccc(OC)cc2[N+](=O)[O-])cc1	-61.8
CN(C)c1cccc(/C=C(\C#N)c2ccccc2)c1	14.2
CS(=O)(=O)O.c1ccc(-c2ccc3c(c2)c2c4n3CCN=C4CCC2)cc1	2.12
CCCN(CCC)CCCNC(=S)Nc1ccc2nc(N3CCCC3)cc(C)c2c1	-14.5
Cl.Nc1ccc2c(c1)OCCOCCOCCOCCOCCO2	-12.2
COc1cc(CCC(=O)N2CCN(c3ccccc3)CC2)cc(OC)c1OC	-0.0932
COC(=O)c1cc(S(=O)(=O)NCC2CCN(Cc3ccc(C)cc3)CC2)c[nH]1	-63
COc1ccc(NC(=O)CN2CC(c3ccccc3)CC2=O)cc1OC (stereo not drawn)	12.3
c1ccc(CSc2nnc3ccc(-c4ccncc4)nn23)cc1	-12
O=C(CCSc1nc2ccccc2o1)N1CCOCC1	8.39
COc1ccc(C(C)n2c(C)c3c(C)nnc(C)c3c2C)cc1 (stereo not drawn)	-52.3
CCOC(=O)c1ccc2c(c1)n(CC)c(C)[n+]2CC.[I-]	1.24
O=C(NCCCn1ccnc1)/C(=C/c1ccc(Cl)cc1)NC(=O)c1ccccc1	-82.5
Cl.O=S(=O)(NC1CCN(Cc2ccccc2)CC1)c1ccc2ccccc2c1	4.69
